Results reported in PubChem BioAssay AID624330 (Southern Research Specialized Biocontainment Screening …, 2012).
“And” between values parts separate entries of the source, which are not always exact repeats. Equal entries are not always repeated. Hit rate of the full screen: of about 340,000 compounds, about 2,100 (0.62%) were called active.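 How the source made its calls: active means first-screen hits whose inhibition reached a set limit at any dose in the follow-up dose series; inconclusive means inhibition above the set first-screen limit but never retested; inactive means the rest.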 Only a sample is shown. Measured potencies and affinities stand elsewhere.

Biological target: Rac GTPase-activating protein 1 (Homo sapiens) (UniProt Q9H0H5)
Sequence (Q9H0H5 whole entry, looked up): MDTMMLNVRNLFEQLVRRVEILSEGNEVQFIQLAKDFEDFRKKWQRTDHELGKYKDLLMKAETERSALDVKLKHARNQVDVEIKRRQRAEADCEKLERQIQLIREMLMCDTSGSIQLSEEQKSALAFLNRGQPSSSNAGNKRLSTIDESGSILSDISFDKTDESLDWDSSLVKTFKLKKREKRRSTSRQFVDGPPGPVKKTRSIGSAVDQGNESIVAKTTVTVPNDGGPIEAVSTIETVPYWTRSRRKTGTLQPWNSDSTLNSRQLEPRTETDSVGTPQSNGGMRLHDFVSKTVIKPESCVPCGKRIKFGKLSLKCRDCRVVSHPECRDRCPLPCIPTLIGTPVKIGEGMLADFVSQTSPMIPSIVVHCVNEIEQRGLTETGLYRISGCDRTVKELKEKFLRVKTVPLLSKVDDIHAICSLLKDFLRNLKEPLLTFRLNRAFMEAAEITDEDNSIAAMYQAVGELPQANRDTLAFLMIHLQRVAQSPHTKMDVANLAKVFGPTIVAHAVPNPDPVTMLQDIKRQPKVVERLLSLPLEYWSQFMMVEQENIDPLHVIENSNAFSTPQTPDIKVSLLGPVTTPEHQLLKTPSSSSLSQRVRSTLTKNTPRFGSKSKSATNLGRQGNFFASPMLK
Experiment: blockers of MgcRacGAP-driven Rac1 GTP hydrolysis – biochemical, ADP Hunter fluorescence, primary and confirmatory, confirmation (AID 624330);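 further: fluorescence reports GDP produced by GAP-driven GTP hydrolysis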
Conditions: MgcRacGAP-stimulated Rac1 GTP hydrolysis, at 30 µM, active compounds read high, GST-tagged Rac1 F28L mutant substrate

inhibition, inactive:
O=c1c2cc(F)ccc2sn1-c1ccc(F)cc1 30.6%
O=c1c2cc(C(F)(F)F)ccc2sn1-c1ccccc1 24.6%
OCCOCCN1CCN(C(=S)Nc2ccccc2)CC1 6.01%
OCCOCCN1CCN(C2=Nc3ccccc3Sc3ccccc32)CC1 -0.15% and -4.72%
COC(=O)C1CCN(Cc2cn(Cc3ccccc3)nc2-c2cc3ccccc3o2)CC1 13.5%
COCCNC(=O)C(OC(=O)c1nsc(Cl)c1Cl)C(C)C (centres undefined) 10.9%
CCCN(CC(=O)Nc1cc(Cl)ccc1Cl)C(=O)c1ccc(N2CCCC2=O)cc1 3.44%
COc1cc(/C=N/NC(=O)c2cc(-c3cccc(Br)c3)nc3ccccc23)cc(OC)c1O 13.9%
O=C1NC(=S)SC1=Cc1ccc(Cl)cc1 8.39%
Cc1cc(/C=C2\SC(=S)NC2=O)c(C)n1C 26.3%
Cc1nn(C)cc1/C=C1\SC(=S)NC1=O -1.15%
O=C1NC(=S)SC1=Cc1ccc(F)cc1 15.8%
O=C1NC(=O)C(=Cc2ccc(Cl)cc2Cl)S1 7.66%
O=C1NC(=S)SC1=Cc1cc(Br)ccc1O 16.8%
Cc1cccc(NC(=O)CN2C(=O)NC(C)(c3ccc4c(c3)OCO4)C2=O)c1 (centres undefined) 3.23%
O=C(CSc1ncn[nH]1)N1CCN(c2nnc(-c3ccccc3)c3ccccc23)CC1 11.7%
Cc1cc(C)nc(N/N=C/C2=C(N3CCOCC3)C(=C/c3ccccc3)/CC2)n1 9.21%
COc1ccc(N=C2C(=O)N3c4c(cccc42)C(C)=CC3(C)C)cc1 13.7%
C=CCN(Cc1nc(-c2ccc(OC)cc2)no1)C(=O)c1ccc2c(c1)OCO2 2.96%
Clc1ccc(/C=N/N2CCN(Cc3ccccc3Cl)CC2)cc1 12%
Cn1cccc1/C=N/N1CCN(Cc2ccccc2)CC1 23%
CCN(CC)c1ccc(/C=N/N2CCN(Cc3ccccc3Cl)CC2)cc1 -3.36%
Cn1cccc1/C=N/N1CCN(Cc2cccc3ccccc23)CC1 25.4%
Cc1ccc(NC(=S)NCc2ccc3c(c2)cc(C)n3C)c(C)c1 9.16%
O=C(COC(=O)c1ccc(O)cc1)Nc1cccc(S(=O)(=O)N2CCCCC2)c1 5.81%
C=C(C)c1ccc(C(C)(C)NC(=O)N(Cc2ccccc2)Cc2ccco2)cc1 0.01%
CC(=O)Oc1ccc2oc(/C=C/N(C)C)c([N+](=O)[O-])c2c1 16.9%
C/C(=C/c1oc2ccc(O)cc2c1[N+](=O)[O-])N(C)C 14.9%
CCN(CC)S(=O)(=O)c1ccc(NC2=NS(=O)(=O)c3ccccc32)cc1 1.99%
O=S1(=O)N=C(Nc2ccc(N3CCOCC3)cc2)c2ccccc21 2.07%
CC(=O)Nc1ccc(NC2=CC(=O)CC(C)(C)C2)cc1 7.91%
CC1(C)CC(=O)C=C(Nc2ccc(F)cc2)C1 -10%
N#CCc1ccc(Oc2ccc([N+](=O)[O-])cn2)cc1 5.55%
Cc1oc(-c2ccccc2)nc1C(=O)OCC(=O)NCc1ccc(Cl)cc1 -0.87%
CCCCn1c(N)c(N(CC(C)C)C(=O)c2ccc(Cl)c(S(=O)(=O)N3CCCC3)c2)c(=O)[nH]c1=O 5.8%
O=C(C1CCCN(Cc2ccc(Cl)cc2)C1)N1CCCCC1 (centres undefined) 24.9%
CN(Cc1ccccc1)C(=O)C1CCCN(Cc2cccc(Cl)c2)C1 (centres undefined) 3.69%
COc1cccc(CN2CCCC(C(=O)N3CCCCC3)C2)c1 (centres undefined) 22.1%
O=C(C1CCCN(Cc2ccccc2)C1)N1CCCCC1 (centres undefined) 21.6%
COc1ccc(CN2CCCC(C(=O)N(C)Cc3ccccc3)C2)cc1OC (centres undefined) 27.7%
COc1ccc(CN2CCCC(C(=O)N3CCCCC3)C2)cc1 (centres undefined) 26.1%
O=C(NNC(=O)c1cc2ccccc2o1)c1ccncc1 3.59%
Cc1cc(C[n+]2ccsc2N)c2ncccc2c1 4.36%
NC(=O)CC(NC(=O)c1ccc(Br)cc1)c1ccc(N2CCN(c3ccccn3)CC2)c([N+](=O)[O-])c1 (centres undefined) 4.07%
O=C(NNC(=O)c1ccc([N+](=O)[O-])cc1)NC1CCCCC1 1.53%
CCCC1NC(=O)c2cccnc2-n2c1nc1ccc(Cl)cc1c2=O (centres undefined) 13.8%
Cc1ccc(C)c(-n2nnc3ccccc3c2=O)c1 2.95%
Cc1ccc(N2C(=O)CCC2=O)c(C)c1 4.77%
Cc1ccc(C)c(N2CC(=O)N(c3cc(C)ccc3C)CC2=O)c1 1.32%
Cc1ccc(-n2c(C)cc(=O)cc2C)c(C)c1 6.02%
COc1ccccc1NC(=O)C(C)n1cnc2c(oc3nc4c(cc32)CCCC4)c1=O (centres undefined) -4.17%
COc1ccc(/C=C2/CCCC(C(=O)C(F)(F)F)=C2O)cc1OC 6.67%
CCOC(=O)C(=O)Nc1cc([N+](=O)[O-])ccc1C 0.69%
COc1cc(C(=O)NCCCc2ccccc2)cc(OC)c1OC 5.75%
Cc1ccc(-c2n[nH]c(=S)n2C)cc1 14.7%
Cc1ccc(-c2cn3c(=S)[nH]nc3s2)cc1 22.2%
Cc1cc(CSc2ccccc2C(=O)O)on1 -2.15%
C/C(=N/NC(=O)c1ccc(-c2ccccc2)cc1)c1cc(O)cc(O)c1 14.9%
CC(=O)Nc1cc(S(=O)(=O)Nc2ccc(C)cc2)c(C)cc1C 11.6%
Cc1cc(C(=O)CCC(=O)N(C)CC(=O)Nc2c(Cl)cccc2Cl)c(C)s1 1.85%
C/C(=N\NS(=O)(=O)c1ccc(Cl)c([N+](=O)[O-])c1)c1cc2ccccc2o1 10.9%
O=C(O)c1ccc2c(c1)C1C=CCC1C(c1ccncc1)N2 (centres undefined) 9.53%
CCOC(=O)C1Nc2ccc(C)cc2C2C=CCC12 (centres undefined) 10.5%
CCOC(=O)c1ccc2c(c1)C1C=CCC1C(C(=O)OCC)N2 (centres undefined) 12.1%
CC(=O)c1ccc2c(c1)C1C=CCC1C(c1ccncc1)N2 (centres undefined) 13%
O=C(C[C@H]1C(=O)N(CCc2ccccc2)C[C@@H]1Cc1ccccc1)Nc1ccc(Br)cc1 12.8%
CN(C)c1ccc(O)c2c1CC1CC3[C@@H](N(C)C)C(=O)C(C(N)=O)C(=O)[C@]3(O)C(=O)C1C2=O (some centres undefined) 15.3%
CN(C)c1ccc(O)c2c1CC1CC3C(N(C)C)C(=O)C(C(N)=O)=C(O)[C@@]3(O)C(=O)C1=C2O (some centres undefined) 9.88%
C[C@H]1c2cccc(O)c2C(O)=C2C(=O)[C@]3(O)C(O)=C(C(N)=O)C(=O)[C@@H](N(C)C)[C@@H]3[C@@H](O)[C@@H]21 8.18%
C=C1c2cccc(O)c2C(=O)C2C(=O)[C@]3(O)C(=O)C(C(N)=O)C(=O)[C@@H](N(C)C)[C@@H]3[C@@H](O)[C@H]12 (some centres undefined) 73.9%
C[C@H]1c2cccc(O)c2C(O)=C2C(=O)[C@]3(O)C(O)=C(C(N)=O)C(=O)[C@@H](N(C)C)C3[C@@H](O)C21 (some centres undefined) 2.79%
C[C@H]1c2cccc(O)c2C(O)=C2C(=O)C3(O)C(O)=C(C(N)=O)C(=O)[C@@H](N(C)C)[C@@H]3[C@@H](O)[C@@H]21 (some centres undefined) 1.02%
CC(=O)Nc1ccc(-c2csc(NCCc3ccccc3)n2)cc1 9.25%
O=C1CN(C(=O)COC(=O)Cc2ccccc2F)c2ccccc2N1 3.02%
Nc1cc(S(=O)(=O)Nc2ccccc2Cl)ccc1N1CCCC1 11.5%
O=C(O)CSc1nnc(CNc2cccc(C(F)(F)F)c2)n1Cc1ccco1 10.8%
COC(=O)CCC(=O)NNC(=O)CCC(=O)Nc1cccc(Cl)c1C 8.78%
COc1ccc(OC)c(-c2csc(NC(=O)CSc3ccc(Br)cc3)n2)c1 5.11%
CCn1c(=O)n(CC)c2cc(N3CCCC3)c(NC(=O)c3ccc(F)cc3)cc21 17%
CCn1c(=O)n(CC)c2cc(N3CCCC3)c(NC(=O)c3cccc(C)c3)cc21 11.6%
CCn1c(=O)n(CC)c2cc(N3CCCC3)c(NC(=O)c3cccc(OC)c3)cc21 8.3%
COc1cccc(C(=O)Nc2cc3c(cc2N2CCOCC2)n(C)c(=O)n3C)c1 -34.3%
O=C(NCC(c1ccco1)N1CCCCC1)c1cccnc1 (centres undefined) 0.38%
C/C(N)=C(/C#N)C(=O)CSc1nc2ccccc2n1CC(C)C 8.8%
NC(=S)N=Nc1c(O)n(CC(=O)Nc2ccccc2)c2ccccc12 -6.62%
COc1ccc(C(=O)Nc2c(N)nc(SCC(=O)N3CCC(C)CC3)[nH]c2=O)cc1 6.29%
N#Cc1ccsc1NC(=O)C1=COCCO1 10.4%
CN(C)c1ccc(CNCC2CCCO2)cc1 (centres undefined) -6.93%
CN(C)c1ccc(C(=O)NCC2CCCO2)cc1 (centres undefined) -9.43%
CN(CC(=O)Nc1cccc(S(=O)(=O)N2CCOCC2)c1)CC(=O)Nc1ccc(Cl)c(C(F)(F)F)c1 6.95%
C/C(=N\O)C(C)(C)Nc1ccc(Cl)cc1 11.3%
CC(C)C(CO)NC(=O)CC(=O)NC(CO)C(C)C (centres undefined) 5.27%
CN(C)c1ccc(C=NN2CCCCCC2)cc1 -2.87%
CC1CCCC(C)N1/N=C/c1ccc(N(C)C)cc1 (centres undefined) 9.58%
